Source: PubChem BioAssay AID588726 (The Scripps Research Institute Molecular Screening Center, 2011)
About 8,200 (2.3%) of roughly 360,000 compounds were called active. No stated cut-off is given here; in the data, active means inhibition above about 27%; inactive means the rest. Only a selection was taken, and actives are over-represented in it overall.

molecular target: Fructose-bisphosphate aldolase (Mycobacterium tuberculosis (strain ATCC 25618 / H37Rv)) (UniProt P9WQA3); experiment: Mtb FBA enzyme inhibitors, primary screen, biochemical, fluorescence, strain H37Rv (AID 588726);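 further: 0% = vehicle and 100% = reference inhibitor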; conditions: purified M. tuberculosis FBA, fluorescence read-out, at 1 µM, hits give high values
Sequence (P9WQA3 whole entry, looked up): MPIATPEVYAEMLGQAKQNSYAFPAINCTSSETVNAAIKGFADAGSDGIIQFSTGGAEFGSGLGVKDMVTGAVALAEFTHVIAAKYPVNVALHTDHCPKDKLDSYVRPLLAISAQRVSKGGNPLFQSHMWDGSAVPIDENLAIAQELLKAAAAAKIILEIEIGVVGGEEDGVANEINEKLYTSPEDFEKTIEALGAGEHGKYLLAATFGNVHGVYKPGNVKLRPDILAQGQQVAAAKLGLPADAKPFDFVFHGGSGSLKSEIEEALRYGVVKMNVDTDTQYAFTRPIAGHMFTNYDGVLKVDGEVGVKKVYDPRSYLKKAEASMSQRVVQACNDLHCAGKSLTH

SMILES | inhibition
COC(=O)c1cc(N2CCNCC2)nc2ccccc12 | 12.9% (inactive)
NC(=O)Cc1ccc2sc(-c3ccccc3)nc2c1 | 5.06% (inactive)
CC(C)c1ccc(Nc2nnc(SCC(=O)c3nnc(-c4ccccc4)o3)s2)cc1 | -2.05% (inactive)
COc1cc2c(cc1OC)C(C(C)C)=NC(C)(C)C2 | 140% (active)
O=C(Nc1cccnc1)c1noc2c1CCCCC2 | 1.31% (inactive)
CCc1ccc(OCC(=O)OCC(=O)c2c(N)n(C)c(=O)n(C)c2=O)cc1 | 3.53% (inactive)
CCc1nn(CC(=O)N2CCN(CC)CC2)c(=O)c2cccn12 | 2.42% (inactive)
Cc1cc(C(C)(C)C)cc(S(=O)(=O)Nc2ccc(C(=O)O)cc2)c1C | -1.68% (inactive)
COc1ccc(-c2cc3ccc(OCc4nn[nH]n4)cc3oc2=O)cc1 | 734% [above what the read-out allows, likely interference] (active)
O=C(OCC(=O)N1CCCCCC1)c1ccc(Br)c(S(=O)(=O)N2CCOCC2)c1 | -1.57% (inactive)
CCc1nc2c(OCC(N)=O)cccn2c1N(C)C(=O)c1ccc(OC)cc1 | -2.06% (inactive)
O=C(NC1CCCCC1)c1ccc2c(=O)n(CC3CCCO3)c(=O)[nH]c2c1 (stereo not drawn) | -9.09% (inactive)
COCCCNC(=O)CCc1nc2cccnc2n1Cc1ccc(OC)cc1 | -2.9% (inactive)
CCc1cc(=O)oc2cc(OCC(=O)N3CCCc4ccccc43)ccc12 | 5.17% (inactive)
Cn1c(SCC(=O)Nc2ccc(Br)cc2F)nnc1-c1ccco1 | 1.98% (inactive)
CCCCC(=O)NNC(=S)NC(=O)C(c1ccccc1)c1ccccc1 | 6.76% (inactive)
Cc1cc(C(=O)OCC(=O)Nc2nnc(C(C)C)s2)c2ccccc2n1 | 1.64% (inactive)
COc1cc(OC)cc(-c2c(-c3ccc(F)cc3)c3cc(-c4ccc5cc[nH]c5c4)ccc3n2C)c1 | 26.4% (inactive)
NC(=O)CSc1nnc(-c2cccc(S(=O)(=O)N3CCOCC3)c2)o1 | -1.59% (inactive)
O=c1[nH]oc(O)c1-c1ncc(C(F)(F)F)cc1Cl | 0.86% (inactive)
CCc1nc2ccccc2c(C(=O)OC2CCCCC2=O)c1C (stereo not drawn) | 0.09% (inactive)
CC(=O)N1CCN(S(=O)(=O)c2c(F)cc(F)c(Cl)c2F)CC1 | -0.88% (inactive)
NC(=O)CC[C@@H]1NC(=O)[C@@H]2CCCN2C(=O)c2cc([N+](=O)[O-])cc(F)c2NCCC[C@@H](C(N)=O)NC1=O | -3.88% (inactive)
N#Cc1cnn2cc(CCN3CCOCC3)c(-c3ccc(F)cc3)nc12 | 15.8% (inactive)

SMILES | inhibition
COCCNc1nc(-n2nc(C)cc2C)nc2sc3c(c12)CCCC3 | 35.2% (active)
O=C(NCC(c1cccs1)N1CCOCC1)c1cc(-c2ccccn2)nc2ccccc12 (stereo not drawn) | 5.77% (inactive)
Cn1cccc1-c1nc2ccccc2n1C | 28.6% (active)
Cc1ccc(CCCOC(=O)C[N+]2(C)CCCC2)cc1 | 2.21% (inactive)
Cn1cnnc1Sc1ccc(CN2CCN(C3CCCC3)C(CCO)C2)o1 (stereo not drawn) | -0.65% (inactive)
O=C(O)C1CCC(CNS(=O)(=O)c2ccc(Br)cc2)CC1 (stereo not drawn) | 0.74% (inactive)
N#Cc1cccc(NC(=O)CCC2CCCC2)c1 | -3.71% (inactive)
O=C(NC1CCCC1)C(c1ccccn1)N(C(=O)c1csnn1)C1CCCC1 (stereo not drawn) | 2.16% (inactive)
CCOC(=O)N1CCN(C(=O)CSc2nc(C)nc3c2c(=O)n(C)c(=O)n3C)CC1 | 4.39% (inactive)
O=C1CN(C(=O)COC(=O)C2CC(=O)N(Cc3ccco3)C2)c2ccccc2N1 (stereo not drawn) | 1.16% (inactive)
CC(=O)Nc1ccc(S(=O)(=O)N2CCC(C(=O)N[C@@H](Cc3ccccc3)C(=O)O)CC2)cc1 | 7.63% (inactive)
CC(=O)N1C(=O)/C(=C2\SC(=S)N(NC(=O)c3ccc(O)cc3)C2=O)c2ccccc21 | 31.8% (active)
CCCNC(=O)N1CCC(c2ccc3c(c2)OCO3)CC1 | 0.5% (inactive)
N#CC(C#N)=CN=c1ccn(Cc2ccc(Cl)cc2Cl)cc1 | -0.58% (inactive)
Nc1nc2n(n1)C(c1ccco1)CC(c1ccc(Cl)c(Cl)c1)N2 (stereo not drawn) | 30.1% (active)
COc1ccc(C(=O)OCc2cc(=O)n3ccsc3n2)cc1F | -2.01% (inactive)
CC(=O)C1=C(O)C(=O)N(c2ccc(S(N)(=O)=O)cc2)C1c1ccccc1F (stereo not drawn) | 12.8% (inactive)
Cc1ccc(F)c(S(=O)(=O)NC(=O)C2(C)CCN2C(=O)c2ccco2)c1 (stereo not drawn) | -2.4% (inactive)
O=C(CN1CCN(S(=O)(=O)c2ccc(F)cc2)CC1)NC1CC1 | 0.31% (inactive)
CC1=CC=CC2=N/C(=N\S(=O)(=O)c3ccc(F)cc3F)c3ccccc3CN12 | 1.29% (inactive)
CCN1CCCC1CNC(=O)c1ccc2c(c1)NC(=O)/C(=C\c1ccccc1F)S2 (stereo not drawn) | -6.09% (inactive)
O=c1c2cc([N+](=O)[O-])ccc2nc2n1CCC2 | 3.1% (inactive)
Cc1cc(-c2ccccc2)nc(N2CCC(C(=O)NC34CC5CC(CC(C5)C3)C4)CC2)n1 | 170% (active)
O=c1onc(-c2cccs2)n1Cc1ccccc1 | 1.37% (inactive)
